Shown are actives, neighbours in structure and some others; about 21% of the full set was active somewhere.
Shiga toxin inh: Shiga toxin inhibition. Vero cells, Shiga toxin protein synthesis inhibition reporter. inhibition, % at 38.7 µM. hit rate 9.2% among 290,000. AID 2315; in the data active = inhibition mostly above about 28%, no sharp cut-off; inactive = mostly below about 43%; note: 0% is about no effect
SARS PLP yeast: SARS-CoV PLP inhibition in yeast. S. cerevisiae expressing SARS-CoV PLpro, growth rescue. Potency, µM (series often up to 32.9 µM), inactives show top-dose activity, positive = growth rescue, most hits filed as activators. hit rate 0.19% among 330,000. AID 485353; calls by dose curve; note: potency is the fitted concentration of half-maximal effect; 0% is about no effect; nearly all actives have a fitted effect of over 55% in size
Cycloheximide cs: counter-screen hit for Shiga toxin inhibitors, cycloheximide; AID 2314; max response, %; hit rate 12% among 300,000; cell reporter, cycloheximide protein synthesis inhibition counterscreen; in the data active = max response mostly above about 13%, no sharp cut-off; inactive = mostly below about 14%; note: read at 38.3 µM for the half of the compounds with a filed dose; 0% is about no effect
NS1 inh: blocks influenza NS1 protein function. hit rate 0.4% among 270,000. Potency, µM (top dose mostly 46.1 µM), for inactives: at the top dose activity, positive = more growth; calls by dose curve; note: potency is the fitted concentration of half-maximal effect; actives are rising curves; nearly all actives have a fitted effect of over 50% in size
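A cell-based growth assay was used: compounds that relieve NS1-induced slow growth of budding yeast raise OD600. Assay medium was yeast nitrogen base with ammonium sulphate and -URA supplement, pH 6.0, with 2% galactose.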
Pf growth 48h: inhibits P. falciparum growth in the first generation, 48 h; P. falciparum luciferase growth in erythrocytes, 48 h; Potency, µM (series often up to 28.7 µM), for the others: at the top dose activity change, negative = inhibition, hits mostly inhibitors; hit rate 5.9% among 310,000; AID 504832; note: potency is the fitted concentration of half-maximal effect; % is set by controls: 0 for no effect and ±100 for the full control effect
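Luciferase-expressing parasites in RBCs, 2% Hct / 0.1% parasitemia final; RPMI 1640 + 0.5% Albumax; 37 C, 5% CO2, one generation; luminescence read-out, lower signal = inhibition.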
Pf growth 96h: P. falciparum growth inhibition at 96 hour, primary screen for plastid delayed-death inhibitors. P. falciparum luciferase reporter growth, 96 h. Potency, µM (doses to about 28.7 µM), without a hit: top-dose activity change, negative = inhibition, hits mostly inhibitors. hit rate 6.9% among 320,000. AID 504834; note: potency is the fitted concentration of half-maximal effect; % is set by controls: 0 for no effect and ±100 for the full control effect
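Cell-based qHTS: luciferase-tagged P. falciparum in erythrocytes (2% hematocrit, 0.05% parasitemia final) incubated with compounds for 96 hours, 37 C, 5% CO2; luciferase detection reagent then added and luminescence measured.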
An asterisk follows results filed as active; u = inconclusive; x = no result given; ! = not confirmed by another sample; [ ] = another dose, or the depositor's remark. Unless noted, calls come from the whole dose curve; as a rule, active = well fitted inhibition curve with a large enough effect; inconclusive = small, poorly fitted or top-dose-only effect, or another doubt; inactive = no such curve, though single readings can be large or run the other way.

SMILES	Shiga toxin inh	SARS PLP yeast	Cycloheximide cs	NS1 inh	Pf growth 48h	Pf growth 96h
CN(C)CCCCOc1ccc(F)cc1	-12	1%	-4	x	-19%	12µM*
O=C(Nc1ccc(F)cc1F)NC1CCN(S(=O)(=O)c2ccc(F)cc2)CC1	4	-1%	-3	x	-5%	-5%
CCOc1ccc(Nc2oc(-c3ccc(Cl)cc3)nc2C#N)cc1	34	-7%	9.8*	-3%	32%	16%
CCOc1ccc(-n2c(C)nc(O)c2N=Nc2ccccc2)cc1	67	-1%	17*	x	52%	-13%
O=C(O[C@@H](C(=O)O)[C@@H](OC(=O)c1ccccc1)C(=O)O)c1ccccc1	x	-13%	x	x	43%	38%
FC(F)(F)c1cnc(-c2cnc(-c3ccccn3)nc2)c(Cl)c1	52*	1%	24	x	329%	6.6µM*
COc1ccc(-n2cnc3cc(NS(=O)(=O)c4ccc(C)cc4)ccc32)cc1	-8	-5%	4	6%	x	u
CCc1c(C)nc2ccc(Br)cc2c1Cl	23	-4%	13	7%	2%	15%
Cc1ccccc1OCC(=O)NCc1ccccc1	34	10%	19	x	20%	3.7µM*
Cc1n(-c2ccccc2)c2ccc(Cl)cc2[n+]1CCO	12	0%	-6	1%	u	2%
Cc1ccc(OCC(=O)Nc2cccc(O)c2)cc1C	79*	u	40*	-92%	99%	-1%
O=C(CSc1ccccc1)N1CCN(C(=O)c2ccco2)CC1	-4	0%	8	0%	-1%	-20%
COc1ccccc1CCNC(=O)c1cc(C2CC2)nc2c1cnn2C(C)C	x	-3%	x	x	u	10µM*
Cc1occc1C(=O)Nc1ccc2c(c1)OCO2	78*	-3%	37*	-11%	171%	x
O=C(CSc1nc2ccccc2s1)Nc1ccc(Cl)c(S(=O)(=O)N2CCOCC2)c1	14	-23%	10	19%	u	4.7µM*
O=C1NC(c2ccccc2)=N/C1=C/c1ccco1	72*	12%	39*	6%	35%	u
COCc1c(C(=O)NCCc2ccc(OC(F)F)cc2)oc2ccccc12	x	-12%	x	x	x	x
CCCN1C(=O)/C(=C/c2nc3ccccc3c(=O)[nH]2)c2cc(C)ccc21	9	0%	11*	-2%	u	u
CCN(CC)c1ncnc2c1cnn2Cc1ccc(C)cc1	17	-1%	7	-7%	u	-30%
CCCCN1C=C(C(=O)OC)C(c2ccccc2Cl)C(C(=O)OC)=C1	5	0%	-3	-12%	-19%[1.15 µM]	-21%
O=C1/C(=C\c2ccco2)NC(=S)N1c1ccccc1	35	-1%	18*	5%	53%	u
O=C(Nc1ccccc1)C1=C[C@@H](c2ccc(Br)cc2)C[C@@H](OCCCCO)O1	86*	-4%	52*	-7%	u	u
Cc1cc(C(=O)COC(=O)CC2Sc3ccccc3NC2=O)c(C)n1-c1ccc2c(c1)OCO2 (stereo not given)	37	-2%	27*	u	-9%	-12%
O=C1CCCN1c1ccc(S(=O)(=O)Oc2ccc(Cl)cc2)cc1[N+](=O)[O-]	-8	-14%	-2	-4%	22%	27%
O=C(c1nc2ccccn2c1CNCCOc1cccnc1)N1CCOCC1	18	-1%	-2	5%	18%	u
SMILES	Shiga toxin inh	SARS PLP yeast	Cycloheximide cs	NS1 inh	Pf growth 48h	Pf growth 96h
Cc1cccc(C(=O)O/N=C(\N)CS(=O)(=O)c2ccccc2)c1	48	5%	16*	1%	0%	10%
CC1(C)C2CCC1(CS(=O)(=O)NCc1ccc(C(F)(F)F)cc1)C(=O)C2 (stereo not given)	-3	-1%	-4	7%	1%[0.00184 µM]	10%
COCCn1c(-c2ccccc2)nc2oc3cc(OC)ccc3c(=O)c2c1=O	-9	4%	-3	-41%	u	u
CCNS(=O)(=O)c1ccc(CCC(=O)Nc2ccc(C(=O)OC)cc2)cc1	-14	-1%	-2	x	u	u
O=C(c1cc2cc(Br)ccc2s1)N1CCOCC1	32	-3%	21*	x	u	42%
COc1ccc(CNC(=O)CN(C)S(=O)(=O)c2ccc3c(c2)OCCO3)cc1OC	x	-1%	x	x	u	u
COc1ccc(/C=C(/NC(=O)c2ccccc2)C(=O)NC2CCS(=O)(=O)C2)cc1 (stereo not given)	-1	3%	-3	0%	5%	11%
Cc1cc(N2CCOCC2)n2nc(C(F)(F)F)c(-c3ccccc3)c2n1	-6	1%	-2	0%	-7%	6%

Assay outcomes: PubChem BioAssay, National Center for Advancing Translational Sciences (NCATS)
